Results on 7 sequences are retold here after the supplement of paper PMC6555819.

What all share (experiment): PBM binding z-score (relative to random genomic background probes); higher = stronger binding; sequences stand for … in GC…GCGATTGACAGCGTAGAATGAAGG
Experiment [1] has as its system FXR:RXRa (NR concentration 270 nM, RXRa partner concentration 90 nM). The gist of the method:
(§1)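 Binding z-scores take random background probes as their reference. They come from custom Agilent 4×180K protein-binding microarrays incubated 1 h with ligand-free nuclear receptor dimers, with antibodies against each partner (one per run) detecting binding. Scanned fluorescence was regression-normalized.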

For experiment [2], the system named is LXRa:RXRa (NR concentration 270 nM, RXRa partner concentration 90 nM). The gist of the method: as §1
Experiment [3] relates to LXRa homodimer (NR concentration 270 nM). The gist of the method:
as §1

Experiment [4] relates to LXRb:RXRa (NR concentration 270 nM, RXRa partner concentration 90 nM). The method, boiled down: as §1
The test system of experiment [5] is LXRb homodimer (NR concentration 270 nM). The method, boiled down:
as §1

The subject of experiment [6] is PPARa:RXRa (NR concentration 270 nM, RXRa partner concentration 90 nM). The gist of the method: as §1
The subject of experiment [7] is PPARg:RXRa (NR concentration 180 nM, RXRa partner concentration 90 nM). The method, boiled down: as §1
Experiment [8] deals with PPARg:RXRa 270nM:90nM, anti-RXR (NR concentration 270 nM, RXRa partner concentration 90 nM). The gist of the method: as §1
Experiment [9] relates to PPARg:RXRa 30nM:10nM, anti-RXR (NR concentration 30 nM, RXRa partner concentration 10 nM). The method, boiled down: as §1
The test system of experiment [10] is PPARg:RXRa 90nM:30nM, anti-RXR (NR concentration 90 nM, RXRa partner concentration 30 nM). The gist of the method: as §1
Experiment [11] has as its system PPARg:RXRa DBDmut IVT, anti-RXR (DBD mutation: RXRa K156A/R161A, NR concentration 270 nM, RXRa partner concentration 90 nM). The method, boiled down: as §1
Experiment [12] deals with PPARg:RXRa IVT, anti-PPARg (NR concentration 270 nM, RXRa partner concentration 90 nM). The gist of the method:
as §1

For experiment [13], the system named is PPARg DBDmut:RXRa IVT, anti-PPARg (DBD mutation: PPARg1 K132A/R137A, NR concentration 270 nM, RXRa partner concentration 90 nM). The method, boiled down: as §1
Experiment [14] deals with PPARg DBDmut IVT, anti-PPARg (DBD mutation: PPARg1 K132A/R137A, NR concentration 270 nM). The gist of the method:
as §1

In experiment [15] the test system is PPARg homodimer (NR concentration 180 nM). The method, boiled down: as §1
The subject of experiment [16] is PXR:RXRa (NR concentration 270 nM, RXRa partner concentration 90 nM). The gist of the method: as §1
The test system of experiment [17] is PXR homodimer (NR concentration 270 nM). The method, boiled down: as §1
The subject of experiment [18] is RARa:RXR (NR concentration 270 nM, RXRa partner concentration 90 nM). The gist of the method: as §1
Experiment [19] relates to RARa homodimer (NR concentration 270 nM). The gist of the method:
as §1

For experiment [20], the system named is RARb:RXRa (NR concentration 270 nM, RXRa partner concentration 90 nM). The method, boiled down:
as §1

ATCGAAAGGTCGGAGGTGAGTATACCCACCCGAA: the PBM binding z-score in experiment [1] was 2.56; in experiment [2], 2.13; in [3], -0.237; in [4], 1.67; in experiment [5], 0.308; in experiment [6] it was 3.57. The PBM binding z-score was 2.78 in experiment [7]; 3.13 in [8]; 1.04 in experiment [9]; 2.13 in experiment [10]; -0.278 in experiment [11]; 1.78 in experiment [12]. Also, the PBM binding z-score is 1.11 in experiment [13]; 0.559 in [14]; 1.66 in [15]; 1.87 in [16]; 0.241 in experiment [17]; 2.79 in [18]. Also, the values for the PBM binding z-score in experiment [19] and in experiment [20] were 0.0274 and 3.28, respectively.
Consider CCTACTGGGCCACCAAAGGTCATTGATTCAGTGA, for which the PBM binding z-score turned out to be 3.72 in [1]; 5.73 in [2]; 6.47 in experiment [3]; 4.95 in [4]; 0.575 in [5]; 4.69 in experiment [6]. Also, the PBM binding z-score in experiment [7] stood at 5; in experiment [8], 5.44; in [9] it was 2.81; in [10], 4.94; in experiment [11] it was 5.36; in [12], 5.74. The PBM binding z-score is 1.31 in [13]; 0.0425 in experiment [14]; 4.38 in experiment [15]; 5.69 in experiment [16]; 2.75 in experiment [17]; 6.23 in [18]. The PBM binding z-score in [19] came to 2.56; in [20], 4.
ATGTCTAGGTAAGACTCAGTTCAGTGAAGAACGC: the PBM binding z-score in experiment [1] was -0.0311; in [2], 0.274; in experiment [3], 0.049; in experiment [4], -0.259; in experiment [5], -0.00137; in experiment [6] it was -0.0837. In addition, the PBM binding z-score in experiment [7] was 0.0566; in experiment [8] it was 0.15; in experiment [9] it was -0.029; in experiment [10], -0.0514; in experiment [11] it was 0.955; in experiment [12], 0.996. Moreover, the PBM binding z-score in experiment [13] is 0.297; in experiment [14] it was 0.538; in experiment [15] it was 0.433; in experiment [16], 0.668; in [17], 1.4; in [18], -0.0923. The PBM binding z-score is 0.712 in experiment [19] and 0.132 in experiment [20].
As to GGAACCAGGGCAAAGTTGATAGCATCTGTCGACG, the PBM binding z-score is 0.769 in [1]; 0.723 in experiment [2]; -0.0781 in experiment [3]; 0.931 in experiment [4]; 0.32 in experiment [5]; 4.38 in experiment [6]. The PBM binding z-score in [7] turned out to be 7.33; in experiment [8] it was 7.61; in [9], 6.29; in [10], 7.86; in experiment [11] it was 4.31; in experiment [12], 4.92. Moreover, the PBM binding z-score amounted to 0.131 in experiment [13]; 1.82 in experiment [14]; 1.1 in [15]; 0.754 in [16]; 0.639 in [17]; 0.798 in [18]. In addition, the figures for the PBM binding z-score in experiment [19] and in experiment [20] were 0.36 and 2.22, respectively.
On to CGAACGAGGCCATGAGTTGATAGCAAATGCCGAT, for which the PBM binding z-score in experiment [1] was -0.039; in experiment [2] it was -0.24; in experiment [3] it was -0.636; in experiment [4], -0.483; in experiment [5] it was -1.01; in experiment [6], 0.273. The PBM binding z-score in experiment [7] was 0.728; in [8], 0.586; in experiment [9] it was -0.00312; in experiment [10], 0.44; in experiment [11], 1.62; in experiment [12], 0.713. For the same sequence, the PBM binding z-score is -0.17 in experiment [13]; -0.886 in experiment [14]; 0.125 in experiment [15]; -0.17 in experiment [16]; -0.294 in [17]; 0.133 in experiment [18]. For the same sequence, the PBM binding z-score was -0.191 in experiment [19] and 0.941 in experiment [20].
As for CAAACTAGGTCAATGTCAAAGTCGGTTTGTGCCA, the PBM binding z-score in [1] was 3.38; in experiment [2], 2.45; in experiment [3] it was 0.407; in experiment [4], 1.97; in [5] it was 0.714; in [6] it was 4.9. Also, the PBM binding z-score in [7] was 7.78; in [8], 6.44; in experiment [9] it was 4.27; in [10], 6.04; in experiment [11], 8.51; in [12], 8.59. Also, the PBM binding z-score is 5.32 in [13]; 4.74 in experiment [14]; 2.82 in [15]; 1.39 in experiment [16]; -0.00687 in [17]; 2.11 in experiment [18]. Also, the PBM binding z-score in [19] is 0.756; in [20] it was 3.86.
On to CCTACTTGGCCACGAAAGGTCATTGATTCAGTGA, for which the PBM binding z-score in experiment [1] was determined as 4.07; in [2], 5.32; in [3], 5.29; in experiment [4], 4.61; in experiment [5], 1.16; in experiment [6] it was 4.46. The PBM binding z-score in experiment [7] was found to be 1.84; in experiment [8], 3.31; in experiment [9] it was 1.01; in [10], 2.5; in experiment [11] it was 1.97; in [12], 2.14. The PBM binding z-score stood at 0.246 in experiment [13]; 0.627 in [14]; 3.9 in experiment [15]; 5.3 in experiment [16]; 1.97 in experiment [17]; 5.51 in [18]. The figures for the PBM binding z-score in experiment [19] and in [20] were 2.48 and 4.09, respectively.
